The full list was thinned out, with hits kept by preference. No count for the full screen is at hand.
tested on: T1, Caupolican (Caup) homeodomain DNA-binding domain; assay: PBM E-score (8-mer, recovered from the published 9-mer minima) (E-score (dimensionless, -0.5 to 0.5)); Drosophila protein; higher = stronger relative binding preference, active = 0.31 or more
T1 sequence: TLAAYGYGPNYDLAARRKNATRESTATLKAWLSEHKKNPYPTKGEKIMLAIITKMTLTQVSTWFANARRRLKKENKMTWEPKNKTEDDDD
Procedure, shortened: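 Caup's homeodomain DNA-binding domain (residues 214-303) was made by in vitro transcription and translation and applied at 100 nM to custom-designed protein binding microarrays. Each value is an enrichment score that gives relative binding preference for a short DNA word, with higher meaning stronger. The 8-mer values were recovered from published 9-mer scores, each of which was the minimum of its two constituent 8-mer scores. A cutoff of 0.31 marks candidate sites.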

PBM E-score, inactive:
CTGGTAAC 0.115, ATATACTG 0.156, AGAACAAT 0.21, CGATGTTA 0.297, GATTCGGC -0.0366, ATGTTGCC 0.121, CGTACACC 0.205, GAACTACC 0.0628, AATCCGGC -0.121, AAATGGTA 0.174, GTTCATGA 0.115, AGCACTAA -0.00029, AATGTCTA 0.242, CTCCGTGA -0.0581, CCAGTCAG -0.104, TGGTCAAA 0.0685, AGTACACT 0.181, AGTGCGGG -0.187, GGGATTAC 0.0873, ACTGTACA 0.257, ACTTGTGC 0.0346, ATCCATGA 0.0343, GACCGCAC -0.162, CCCCATGC -0.233, GGTGTATA 0.133, CTTAACAA 0.228, AGTAACGA 0.107, TCTCGAGA 0.0237, ATTGGGAG -0.0672, GCACACAA 0.0665, ATATGTAG 0.297, ATGCATGC 0.107, CTGATTTA 0.138, GCGCTGCC -0.257, TAGTGTCA 0.182, AGTTGGCC -0.159, AGGTAAAT 0.153, CAGAGCGG -0.155, CCCATGGA 0.021, CATCCCTC -0.0768, AGCGTCTA -0.0661, ATATGTGG 0.182, GCTTGTCC 0.305, TATCGTAA 0.114, ACTCTGCG -0.03, AACAAGGA 0.302, AACTTGTC 0.27, GCAAGCAA -0.0127, CTAACGAG 0.0026, ACCTGTAG 0.0685, GGAGCCGA -0.213, GTATACTA 0.16, AGGTAATA 0.0994, AACAAATG 0.174, ACGTTATC 0.0197, ATGGTGTC 0.142, GAGTACAA 0.262, AATACAAA 0.284, AGAACACT 0.108, ATATGACC 0.021, CCCGTCGG -0.289, GCTGCCGA -0.282, AAACGTGG -0.051, AGTAAGAC 0.0795, CAATTAGA 0.0523, GGGACATA 0.113, CATACATC 0.251, ATGTACCG 0.287, CCGTACAC 0.199, ATATGTCA 0.305, CCTTGCTA 0.0673, TAAGTAAA 0.0166, GATATGAC 0.0792, AAACATTC 0.209, CCAGTGGA -0.117, AGATACGC -0.121, ACTATCGG -0.056, ATCTGTTG 0.128, CTATTAAC 0.178, GGTAGCGA -0.0452, GAAAATCA 0.141, AACTACCT 0.122, CTTGCTGC -0.0454, CTGCTAGC -0.102, CGCCCCTA -0.159, ATATGCTG 0.0997, GAATAGCC -0.146, AAATGTCG 0.144, AGATGCAC -0.00186, AATGTTCA 0.244, AAATGCAT 0.0673, AAGCGGAT -0.113, CGTAAACG -0.0383, GTGTTAAA 0.246, ACTCCTTG 0.0436, TAGAAATA 0.1, CAACAATC 0.258, AACACGTC 0.299, AAGTGAGA -0.0758, ACGTTGTA 0.291, GTATGATA 0.242, CGATTACG 0.101, CGATATAC 0.0606, GACAAGGC 0.205, CCATATGG -0.073, GCAAAGGC -0.087, GATGTCAC 0.294, CCTGTATA 0.142, ACCCGCAG -0.142, CCGCATCC -0.16, ATGTATTC 0.222, AGTCATTG 0.121, CTAGGGCC -0.235, AGCGAGCT -0.108, GTTACAGA 0.172, GATCTGGC -0.0642, AGCCCTCA -0.12, ATGACACA 0.259, CTGTTTTA 0.107, CACTCTAC 0.101, AGCCCACT -0.166, CTTCCAAG -0.0467, AGTTACAC 0.303, CACGCACA 0.0915, CCGCTTTA -0.0283, CACCCGAA -0.0428, GTCGTGGA -0.0165, GCCGCCCA -0.275, AACAAACG 0.114, CCGACGCG -0.167, CAAATGTA 0.294, CGCATGGA -0.0924, AACAAGCA 0.308, GAGCCTCA -0.214, CACACGTG 0.148, ACAATGGC 0.0838, AGTTACCA 0.113, AAACTTGG -0.0323, GAGGTTGC -0.184, CAACATAC 0.302, AAGAGAGA -0.0648, CGAACGAC 0.0606, TATGAACA 0.286, GATTTGCC -0.0122, GCGATCGA 0.0192, GCAACAAC 0.205, CCCGTTAC 0.0202, ATGCTCGC -0.0878, ACCCGCAT 0.00073, CGAGGTCA -0.0898, AGCACGTG 0.082, GGACATAA 0.211, ACCATGTG 0.145, GACACGAA 0.224, AAGCACCG -0.0685, ATTTCCTG 0.0432, CCGGGTGC -0.287, TCGCAACA 0.0932, AGATGCTA 0.0221, ATCGTGGA -0.0656, ACATGGCA 0.307, AGGTAAAA 0.0159, AATGATAA 0.141, ACACATAG 0.174, ATTGTATA 0.259, CGTAACAA 0.243, ATAGGGTG -0.0464, CTAATAAG 0.0971, CTGTTAGA 0.105, CCGCGTTA -0.054, AGTTTCAG -0.0628, ATGCGAAC 0.0459, GCGATACA 0.217, CACACTGC -0.0174, ATAGCTCA -0.0365, AACGAACA 0.305, CGATTCAG -0.0377, AAAGGTGC -0.0982, CAATGTCA 0.293, ACATATTG 0.26, CACGAACA 0.27, AAGTAACA 0.306, AAAATGTC 0.217

PBM E-score, active:
GACAAGTA 0.355, TCGTGTCA 0.328, AACATTGT ≥ 0.347, GTTACACA 0.339, GTGTACAC 0.389, ATGTTTTA 0.369, CTACATGC 0.369, AACATCAA ≥ 0.316, ACCGTGTA 0.359, CCATGTCG 0.362, AACGACAT 0.358, AAACAACA 0.363, ACGTGTAT 0.353, ATGTAAAA 0.354, GTCATGTA 0.43, AGGTACAT 0.389, ACTTGTAC 0.407, ATGTTCAC 0.334, AACATGAG 0.351, TGTACCAA 0.312, GTTGTTAA 0.349, TTGTACAA ≥ 0.44, GAGGTACA 0.326, ACAACAAA 0.323, CTGGTACA 0.319, CACTTGTA 0.318, GTTGTCAA 0.339, ACCGTGTC 0.312, CATGTCAG 0.413, TAATGACA 0.331, GCTTGTAC 0.38, ATACAAGA 0.322, ACTTGTTA 0.368, TAAGAACA 0.313, CAACATGA 0.344, ATGTAGTA 0.372, ATCTTGTA 0.375, GTACATAA 0.361, ATGTATCC 0.332, ATGTCATG 0.353, ACTTGTAA 0.403, TACACATA 0.343, ATGTAATG 0.37, ATGTAATC 0.348, ACAACATG 0.441, AACATAAT ≥ 0.327
